PubChem BioAssay AID1159580 (chemical genetic matrix, 2015)
In all, about 5,500 compounds went through this assay and about 2,000 (36%) were called active. Inconclusive results (about 18%) are left out. Rule as the data show it: active = normalized growth mostly below about 0.91 (no sharp cut-off); inconclusive = no clear call, values can overlap the other calls; inactive = mostly above about 0.92. Some of the results follow.

Assay: chemical genetic growth profiling, strain panel (AID 1159580);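 also: tested at 20 µM; growth read once vehicle control cultures reached saturation at 30 °C; 1 = growth at the plate median or of vehicle wells; lower values mean less growth of the strain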
Settings: growth OD

Measured: normalized growth

S=c1nc[nH]c2nc[nH]c12
inactive: S. cerevisiae deletion strains, locus YJR075W, strain HOC1, stronger effect = lower value 0.996 | S. cerevisiae deletion strains, locus YKL009W, strain mrt4, stronger effect = lower value 0.987 | S. cerevisiae deletion strains, locus YKL068W, stronger effect = lower value 0.983 | S. cerevisiae deletion strains, locus YKL085W, strain MDH1 (second series), stronger effect = lower value 0.966 | S. cerevisiae deletion strains, locus YKL085W, strain MDH1, stronger effect = lower value 0.966 | S. cerevisiae deletion strains, locus YKL160W, strain elf1, stronger effect = lower value 1.04 | S. cerevisiae deletion strains, locus YKR001C, strain vps1, stronger effect = lower value 0.99 | S. cerevisiae deletion strains, locus YKR026C, strain gcn3, stronger effect = lower value 1.01 | S. cerevisiae deletion strains, locus YKR091W, strain srl3, stronger effect = lower value 0.996 | S. cerevisiae deletion strains, locus YLL001W, strain dnm1, stronger effect = lower value 1.01 | S. cerevisiae deletion strains, locus YLL026W, stronger effect = lower value 1.01 | S. cerevisiae deletion strains, locus YLL041C, strain sdh2, stronger effect = lower value 0.989 | S. cerevisiae deletion strains, locus YLR027C, strain aat2, stronger effect = lower value 1.02 | S. cerevisiae deletion strains, locus YLR039C, strain RIC1, stronger effect = lower value 1 | S. cerevisiae deletion strains, locus YLR058C, strain SHM2, stronger effect = lower value 0.982 | S. cerevisiae deletion strains, locus YLR102C, strain apc9, stronger effect = lower value 0.978 | S. cerevisiae deletion strains, locus YLR113W, strain HOG1, stronger effect = lower value 1 | S. cerevisiae deletion strains, locus YLR221C, strain rsa3, stronger effect = lower value 1.01 | S. cerevisiae deletion strains, locus YLR258W, strain gsy2, stronger effect = lower value 1.01 | S. cerevisiae deletion strains, locus YLR262C, strain YPT6 (second series), stronger effect = lower value 1.03 | S. cerevisiae deletion strains, locus YLR262C, strain YPT6, stronger effect = lower value 0.959 | S. cerevisiae deletion strains, locus YLR268W, strain sec22, stronger effect = lower value 1 | S. cerevisiae deletion strains, locus YLR320W, strain mms22, stronger effect = lower value 1.02 | S. cerevisiae deletion strains, locus YLR330W, strain CHS5, stronger effect = lower value 0.992 | S. cerevisiae deletion strains, locus YLR342W, strain FKS1 (second series), stronger effect = lower value 1 | S. cerevisiae deletion strains, locus YLR342W, strain FKS1, stronger effect = lower value 1.02 | S. cerevisiae deletion strains, locus YLR357W, strain rsc2, stronger effect = lower value 1.08 | S. cerevisiae deletion strains, locus YLR370C, strain arc18, stronger effect = lower value 1.01 | S. cerevisiae deletion strains, locus YLR371W, strain rom2, stronger effect = lower value 0.988 | S. cerevisiae deletion strains, locus YLR384C, strain iki3, stronger effect = lower value 1 | S. cerevisiae deletion strains, locus YLR418C, strain cdc73, stronger effect = lower value 1.01 | S. cerevisiae deletion strains, locus YML016C, strain PPZ1, stronger effect = lower value 1 | S. cerevisiae deletion strains, locus YML032C, strain rad52, stronger effect = lower value 1 | S. cerevisiae deletion strains, locus YML120C, strain ndi1, stronger effect = lower value 0.986 | S. cerevisiae deletion strains, locus YML124C, strain tub3, stronger effect = lower value 0.989 | S. cerevisiae deletion strains, locus YMR058W, strain fet3, stronger effect = lower value 0.988 | S. cerevisiae deletion strains, locus YMR078C, strain ctf18, stronger effect = lower value 0.973 | S. cerevisiae deletion strains, locus YMR125W, strain sto1, stronger effect = lower value 1.07 | S. cerevisiae deletion strains, locus YMR129W, stronger effect = lower value 1.01 | S. cerevisiae deletion strains, locus YMR205C, strain PFK2, stronger effect = lower value 1.01 | S. cerevisiae deletion strains, locus YMR223W, strain ubp8, stronger effect = lower value 0.949 | S. cerevisiae deletion strains, locus YMR231W, strain pep5, stronger effect = lower value 1.02 | S. cerevisiae deletion strains, locus YMR263W, strain SAP30, stronger effect = lower value 0.999 | S. cerevisiae deletion strains, locus YMR307W, strain GAS1, stronger effect = lower value 1.08 | S. cerevisiae deletion strains, locus YNL067W, strain RPL9B, stronger effect = lower value 0.996 | S. cerevisiae deletion strains, locus YNL071W, strain lat1, stronger effect = lower value 1 | S. cerevisiae deletion strains, locus YNL183C, strain NPR1, stronger effect = lower value 0.966 | S. cerevisiae deletion strains, locus YNL209W, strain ssb2, stronger effect = lower value 1.03 | S. cerevisiae deletion strains, locus YNL233W, strain BNI4, stronger effect = lower value 1 | S. cerevisiae deletion strains, locus YNL248C, strain rpa49, stronger effect = lower value 1.05 | S. cerevisiae deletion strains, locus YNL250W, strain rad50, stronger effect = lower value 0.974 | S. cerevisiae deletion strains, locus YNL271C, strain bni1, stronger effect = lower value 0.979 | S. cerevisiae deletion strains, locus YNL298W, strain CLA4, stronger effect = lower value 0.989 | S. cerevisiae deletion strains, locus YNL307C, strain MCK1, stronger effect = lower value 0.988 | S. cerevisiae deletion strains, locus YNL322C, strain KRE1 (second series), stronger effect = lower value 1.02 | S. cerevisiae deletion strains, locus YNL322C, strain KRE1, stronger effect = lower value 0.994 | S. cerevisiae deletion strains, locus YNR049C, strain mso1, stronger effect = lower value 1 | S. cerevisiae deletion strains, locus YNR052C, strain pop2, stronger effect = lower value 0.979 | S. cerevisiae deletion strains, locus YOL006C, strain TOP1, stronger effect = lower value 1.01 | S. cerevisiae deletion strains, locus YOL012C, strain htz1 0.693 | S. cerevisiae deletion strains, locus YOL147C, strain pex11, stronger effect = lower value 0.982 | S. cerevisiae deletion strains, locus YOR001W, strain rrp6, stronger effect = lower value 1 | S. cerevisiae deletion strains, locus YOR061W, strain CKA2, stronger effect = lower value 0.993 | S. cerevisiae deletion strains, locus YOR069W, strain VPS5, stronger effect = lower value 0.998 | S. cerevisiae deletion strains, locus YOR070C, strain gyp1, stronger effect = lower value 1.01 | S. cerevisiae deletion strains, locus YOR080W, strain dia2, stronger effect = lower value 1 | S. cerevisiae deletion strains, locus YOR083W, strain WHI5, stronger effect = lower value 0.983 | S. cerevisiae deletion strains, locus YOR106W, strain vam3, stronger effect = lower value 1.03 | S. cerevisiae deletion strains, locus YOR136W, strain idh2, stronger effect = lower value 0.99 | S. cerevisiae deletion strains, locus YOR144C, strain elg1, stronger effect = lower value 1 | S. cerevisiae deletion strains, locus YOR184W, strain ser1, stronger effect = lower value 0.996 | S. cerevisiae deletion strains, locus YOR231W, strain MKK1, stronger effect = lower value 1 | S. cerevisiae deletion strains, locus YOR265W, strain rbl2, stronger effect = lower value 1.01 | S. cerevisiae deletion strains, locus YOR270C, strain vph1, stronger effect = lower value 1.09 | S. cerevisiae deletion strains, locus YOR290C, strain snf2, stronger effect = lower value 1.04 | S. cerevisiae deletion strains, locus YOR316C, strain cot1, stronger effect = lower value 0.982 | S. cerevisiae deletion strains, locus YPL051W, strain arl3, stronger effect = lower value 1.01 | S. cerevisiae deletion strains, locus YPL055C, strain LGE1, stronger effect = lower value 0.992 | S. cerevisiae deletion strains, locus YPL078C, strain atp4, stronger effect = lower value 0.997 | S. cerevisiae deletion strains, locus YPL106C, strain sse1, stronger effect = lower value 1.01 | S. cerevisiae deletion strains, locus YPL240C, strain hsp82, stronger effect = lower value 1.01 | S. cerevisiae deletion strains, locus YPL241C, strain CIN2, stronger effect = lower value 0.994 | S. cerevisiae deletion strains, locus YPL256C, strain CLN2, stronger effect = lower value 1.04 | S. cerevisiae deletion strains, locus YPR119W, strain clb2, stronger effect = lower value 0.977 | S. cerevisiae deletion strains, locus YPR141C, strain kar3, stronger effect = lower value 0.98 | S. cerevisiae deletion strains, locus YPR163C, strain tif3, stronger effect = lower value 0.974 | S. cerevisiae deletion strains, locus YPR167C, strain met16, stronger effect = lower value 0.988 | S. cerevisiae deletion strains, strain wtn01, stronger effect = lower value 0.978 | S. cerevisiae strains, strain wild type, stronger effect = lower value 1
